# PI5P4Ka inh = qHTS for Inhibitors of phosphatidylinositol 5-phosphate 4-kinase (PI5P4K); Phosphatidylinositol 5-phosphate 4-kinase type-2 alpha (Homo sapiens), P48426; PI5P4Kalpha enzyme, ADP-Glo luminescence, 60 min; hits give low values; max response, %; 1.2% of 330,000 active; active means max response of -50% or lower; inconclusive means between -30% and -50%; inactive means -30% or higher; further: value at the top dose of about 77 µM; on the % scale 0 is the no-effect control and ±100 the full control effect
#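 Controls without substrate or without enzyme flank wells where PI5P4Kalpha converts substrate using 5 microM ATP (final). Incubation lasts 60 minutes at room temperature; ADP formed is read by ADP-Glo luminescence.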
# Pol beta inh = qHTS Assay for Inhibitors of DNA Polymerase Beta | P06746 | Pol beta primer extension/strand displacement, fluorescence kinetic | Potency, µM (top dose mostly 114 µM), without a hit: at the highest dose activity change, negative = inhibition, usual class: inhibitors | 1.3% of 340,000 active; further: potency means the concentration at half of the fitted maximal effect; on the % scale 0 is the no-effect control and ±100 the full control effect
#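 Enzyme-only controls used 10 nM Pol beta; buffer lacking enzyme served as negative control. Compound preincubated 15 min, then 50 nM substrate added; 0 and 10 min reads at room temperature.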
# Pol iota inh = qHTS for Inhibitors of Polymerase Iota; AID 588590, 2011; Potency, µM (titrated, usually from 115 µM), for inactives: at the top dose activity, negative = inhibition, actives largely listed as inhibitors; Pol iota fluorescent replication assay, 10 min; 1% of 390,000 active; further: potency means the concentration at half of the fitted maximal effect
#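 Fluorescent replication assay read twice, at 0 min and 10 min after adding 50 nM (final) substrate. Enzyme (10 nM) and compounds were first incubated 15 min at room temperature; enzyme-free buffer wells were negative controls.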
# Pol kappa inh-1 = qHTS for Inhibitors of Polymerase Kappa | DNA polymerase kappa (Homo sapiens), Q9UBT6 | purified Pol kappa, fluorescent DNA synthesis assay, 10 min | Potency, µM (highest dose often 107 µM), for the others: at the highest dose activity, negative = inhibition, actives largely listed as inhibitors | 0.53% of 400,000 active; further: potency means the concentration at half of the fitted maximal effect; on the % scale 0 is the no-effect control and ±100 the full control effect
#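 Fluorescent qHTS in 1536-well format: enzyme (10 nM) and compound sat 15 min at room temperature before 50 nM substrate (final) was added. Signal taken at 0 and 10 min; no-enzyme buffer wells were negative controls.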
# Pol eta inh-1 = qHTS for Inhibitors of Polymerase Eta; DNA polymerase eta (Homo sapiens), Q9Y253; Potency, µM (highest dose often 114 µM), without a hit: top-dose activity change, negative = inhibition, usual class: inhibitors; AID 588591, 2011; recombinant Pol eta, fluorescent DNA replication assay; 1.2% of 390,000 active; further: potency means the concentration at half of the fitted maximal effect; on the % scale 0 is the no-effect control and ±100 the full control effect
#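 Pol eta at 10 nM preincubated with compounds 15 min at room temperature; reaction started with fluorescent substrate (50 nM final) and read kinetically at 0 and 10 min.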
# WRN helicase inh-1 = qHTS for Inhibitors of WRN Helicase. WRN helicase unwinding, fluorescent forked duplex, kinetic. 0.46% of 360,000 active. AID 651768, 2012. Potency, µM (doses to about 114 µM), for inactives: at the top dose activity change, negative = inhibition, usual class: inhibitors; further: potency means the concentration at half of the fitted maximal effect; on the % scale 0 is the no-effect control and ±100 the full control effect; nearly all actives have a fitted effect of over 55% in size
#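 Enzyme (20 nM final) and test compound sit together 15 min at room temperature before substrate addition. Substrate is a single-forked duplex oligonucleotide (100 nM) labelled with fluorophore and quencher, with 2 mM ATP; helicase unwinding raises red fluorescence, read kinetically.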
# Pol kappa inh-2 = qHTS for Inhibitors of Polymerase Kappa: Confirmatory Assay for Cherry-picked Compounds | 76% of 920 active | Potency, µM, usual class: inhibitors | purified Pol-kappa, fluorescent strand-displacement substrate | AID 720501, 2013 | shares compounds with Pol eta inh-1; further: potency means the concentration at half of the fitted maximal effect
# Pol eta inh-2 = qHTS for Inhibitors of Polymerase Eta: Confirmatory Assay for Cherry-picked Compounds. shares compounds with Pol eta inh-1. Pol eta primer extension, TAMRA/BHQ fluorescence, 10 min. Potency, µM, most hits filed as inhibitors. 64% of 2,600 active. AID 720502, 2013; further: potency means the concentration at half of the fitted maximal effect
# WRN helicase inh-2 = qHTS for Inhibitors of WRN Helicase: Confirmatory Assay for Cherry-picked Compounds; shares compounds with WRN helicase inh-1; WRN helicase DNA unwinding, fluorescence kinetic; Potency, µM (titrated, usually from 57.1 µM), without a hit: top-dose activity, negative = inhibition, most hits filed as inhibitors; 63% of 610 active; further: potency means the concentration at half of the fitted maximal effect; nearly all actives have a fitted effect of over 65% in size
# TO displacement = qHTS for Inhibitors of WRN Helicase: Thiazole Orange DNA Binding Counterscreen; Potency, µM (doses to about 57.1 µM), inactives show at the top dose activity change, negative = inhibition, most hits filed as inhibitors; AID 720499, 2013; thiazole orange DNA binding displacement, fluorescence; shares compounds with WRN helicase inh-1; 10% of 610 active;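 further: drop in dye fluorescence marks compound binding to DNA; potency means the concentration at half of the fitted maximal effect; on the % scale 0 is the no-effect control and ±100 the full control effect; nearly all actives have a fitted effect of over 60% in size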
# BLM counter = qHTS for Inhibitors of WRN Helicase: BLM Helicase Counterscreen for WRN Inhibitors. shares compounds with WRN helicase inh-1. Recombinant BLM helicase DNA unwinding, red fluorescence. Potency, µM (series often up to 57.1 µM), for the others: at the highest dose activity change, negative = inhibition, most hits filed as inhibitors. 60% of 610 active. AID 720503, 2013; further: potency means the concentration at half of the fitted maximal effect; nearly all actives have a fitted effect of over 60% in size
# ADP-Glo interf = qHTS for Inhibitors of PI5P4K: ADP-Glo counter assay; 1,100 tested, under 10 active; shares compounds with PI5P4Ka inh; Potency, µM (series often up to 76.9 µM), inactives show at the highest dose activity change, negative = inhibition, usual class: inhibitors; ADP-Glo detection counter-screen, luciferase luminescence, no enzyme
# * marks the source's active call; other numbers are inactive results; i = inactive; ? = inconclusive; . = not tested or not shown; [ ] = another dose, or the depositor's remark. Sampled rows, rich in hits. Any-hit rate of the full collection: about 2.8%. Unless noted, the call rests on the fitted dose curve; in most records, active means well fitted curve in the direction sought with a large enough effect; inconclusive means small, poorly fitted or top-dose-only effect, or another doubt; inactive means no such curve, though single readings can be large; an effect the other way counts as inactive or inconclusive.
SMILES,PI5P4Ka inh,Pol beta inh,Pol iota inh,Pol kappa inh-1,Pol eta inh-1,WRN helicase inh-1,Pol eta inh-2,ADP-Glo interf,others
Nc1nonc1-n1nnc(C(=O)N/N=C/c2ccccc2Cl)c1CN1CCOCC1,0,-19%,6%,3%,-6%,1%,.,.,
Cc1ccc(C)c(-n2c3nc(=O)[nH]c(=O)c-3cc3cc([N+](=O)[O-])ccc32)c1,-65*,35µM*,20µM*,?,13µM*,79µM*,60*,5%,
CSc1nc2c(c(=O)[nH]1)C(c1cccs1)C1=C(CCCC1=O)N2 (stereo not drawn),-70*,28µM*,?,?,16µM*,-35%,?,4%,
CCOC(=O)c1c(NS(=O)(=O)c2ccc(Br)cc2)sc2c1CCC2,-55*,.,11µM*,79µM*,20µM*,?,?,-1%,
O=C(O)c1cc2c(N3CCC(Cc4ccccc4)CC3)ncnc2s1,.,-12%,-3%,2%,9%,-5%,.,3%,
O=C(O)c1ccccc1-c1ccc(/C=C/c2cc(C(F)(F)F)[nH]c(=O)n2)o1,?,?,?,?,50µM*,79µM*,.,.,WRN helicase inh-2=24µM*;TO displacement=i;BLM counter=-17%
CS(=O)(=O)c1ccc(C(=O)Nc2nc(-c3ccco3)c(-c3ccco3)s2)cc1,-84*,.,1.6µM*,3.2µM*,5µM*,45µM*,43*,4%,
COC(=O)C1=C(C)Nc2[nH]c(=S)[nH]c(=O)c2C1c1ccc(O)cc1 (stereo not drawn),-24,22%,11%,-8%,-17%,-3%,.,.,
Cc1noc(C)c1C(=O)Nc1ccc(-n2ccc(C(F)(F)F)n2)cc1,?,1%,-95%,?,-99%,-35%,.,4%,
OC1C(Br)=Cc2ccccc21 (stereo not drawn),.,.,5%,-4%,.,.,.,.,
N#Cc1c(SCC(=O)Nc2nc3ccccc3s2)sc2c(O)cc(=O)[nH]c12,-78*,.,6.3µM*,13µM*,4.5µM*,40µM*,30*,-3%,Pol kappa inh-2=19*
Cc1ccc(NC(=O)c2cccc(C(=O)Nc3ccc(C)cc3C(=O)O)c2)c(C(=O)O)c1,-83*,-12%,-20%,-37%,?,-13%[11.6 µM],?,3%,Pol kappa inh-2=15*
COC(=O)CNC(=O)C1Cc2ccccc2CN1S(=O)(=O)c1cccs1 (stereo not drawn),-5,-3%,?,?,-20%,-4%[11.6 µM],.,-4%,
COc1ccc(NC(=O)CSc2sc3c(O)cc(=O)[nH]c3c2C#N)c(OC)c1,-65*,1.6µM*,2.5µM*,?,22µM*,?,?,-8%,Pol kappa inh-2=?
COc1ccc(C(=O)N2CCC2(C)C(=O)O)cc1F (stereo not drawn),?,.,.,.,.,2%,.,2%,
O=C(c1ccco1)N(CCC(c1ccccc1)c1ccco1)Cc1ccccc1 (stereo not drawn),-60*,25µM*,28µM*,79µM*,22µM*,?,?,2%,Pol kappa inh-2=67*
S=C(NCc1ccco1)NCc1ccco1,-76*,.,?,?,?,-4%[11.6 µM],?,0%,
Cc1ccc(NC(=O)C(C)OC(=O)c2cc(=O)[nH]c3ccccc23)cc1S(=O)(=O)N1CCOCC1 (stereo not drawn),-61*,.,25µM*,89µM*,18µM*,?,?,2%,
CCCn1c(=O)c2sccc2n2c(CCCC(=O)NCc3ccccc3)nnc12,.,31%,20%,-14%,-11%,.,.,.,
Cc1csc(NC(=O)CSc2sc3c(O)cc(=O)[nH]c3c2C#N)n1,-81*,45µM*,7.9µM*,28µM*,18µM*,40µM*,?,5%,Pol kappa inh-2=?
COCCn1c(=O)c(-c2ccc(F)cc2)nc2cncnc21,.,.,.,0%[60.1 µM],.,.,.,.,
N#Cc1cccnc1N1CCN(C(c2ccnc3ccccc23)c2nnnn2-c2ccc3c(c2)OCCO3)CC1 (stereo not drawn),-1,.,.,.,.,0%,.,.,
O=C(O)/C=C/C(=O)c1ccc2c(c1)CCc1ccccc1-2,?,.,1.6µM*,-15%,35µM*,1.5µM*,?,.,WRN helicase inh-2=?;TO displacement=-10%;BLM counter=19µM*

# Bioassay records (PubChem BioAssay)
